From PubChem BioAssay
In the library only some 1.5% were active in any assay of this set; here they are far more common.
CCHF vOTU inh: blocks the CCHF virus ovarian tumor domain protease; CCHFV vOTU protease, Pep-AMC fluorescence; inhibition, % at 11.5 µM; hit rate 0.55% among 370,000; in the data active = inhibition above about 30%
VHR inh abs: blocks human VHR1 dual specificity phosphatase; inhibition, % at 13.3 µM; recombinant VHR phosphatase, pNPP absorbance; hit rate 0.52% among 290,000; AID 1654; in the data active = inhibition above about 50%
SARS 3CLpro inh: SARS-CoV 3CLpro protease inhibition; hit rate 0.14% among 290,000; inhibition, % at 6 µM; recombinant SARS-CoV 3CLpro, quenched FRET peptide cleavage; P0C6X7; in the data active = inhibition above about 12%
RecA intein inh: blocks M. tuberculosis RecA intein splicing | P9WHJ3 | cell-free RecA intein splicing, fluorescence | inhibition, % (concentration not given with the values) | hit rate 0.75% among 290,000; in the data active = inhibition above about 30%; inconclusive = no clear call, values can overlap the other calls
Target sequence (P9WHJ3 whole entry, looked up): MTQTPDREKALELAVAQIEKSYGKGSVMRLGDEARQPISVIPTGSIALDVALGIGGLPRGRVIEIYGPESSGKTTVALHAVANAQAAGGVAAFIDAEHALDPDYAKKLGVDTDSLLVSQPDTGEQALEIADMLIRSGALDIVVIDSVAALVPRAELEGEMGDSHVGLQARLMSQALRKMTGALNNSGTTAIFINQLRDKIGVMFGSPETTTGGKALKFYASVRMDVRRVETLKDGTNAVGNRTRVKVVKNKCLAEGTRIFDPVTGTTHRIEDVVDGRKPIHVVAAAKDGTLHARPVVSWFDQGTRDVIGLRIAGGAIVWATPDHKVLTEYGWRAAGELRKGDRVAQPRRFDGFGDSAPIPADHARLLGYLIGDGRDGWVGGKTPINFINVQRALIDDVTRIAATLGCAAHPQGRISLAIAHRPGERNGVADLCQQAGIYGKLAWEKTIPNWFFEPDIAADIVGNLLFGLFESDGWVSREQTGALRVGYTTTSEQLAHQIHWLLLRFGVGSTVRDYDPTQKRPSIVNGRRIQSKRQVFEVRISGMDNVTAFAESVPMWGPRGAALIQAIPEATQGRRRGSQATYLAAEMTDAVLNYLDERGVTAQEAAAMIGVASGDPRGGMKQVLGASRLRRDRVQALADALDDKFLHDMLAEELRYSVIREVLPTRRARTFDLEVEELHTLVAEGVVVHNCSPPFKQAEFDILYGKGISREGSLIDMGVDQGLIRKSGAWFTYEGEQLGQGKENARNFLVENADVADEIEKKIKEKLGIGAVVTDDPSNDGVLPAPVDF
GFP chromophore: counter-screen: blocks GFP chromophore formation; shares compounds with RecA intein inh; cell-free GFP chromophore formation, fluorescence; EC50, µM; hit rate 83% among 2,100; AID 434968; call rule not given here
Of the large screens only hits and unclear results are named; the others gave an inactive call (follow-up assays come after a bar, where shown).

O=c1[nH]c(CN2CCN(S(=O)(=O)c3ccccc3C(F)(F)F)CC2)nc2sc3c(c12)CCCC3	none
O=C1NCCCC2c3c(cc(Br)c(O)c3Br)OC12N1CCCCC1 (stereo not given)	RecA intein inh 37.6 | GFP chromophore 5.45
O=S(=O)(c1ccccc1)c1ncc(C(F)(F)F)cc1Cl	RecA intein inh 63.2 | GFP chromophore 24.5
O=Cc1c(C(=O)O)n(Cc2ccc(Cl)cc2)c2ccccc12	none
COc1ccc(C2c3c(ncn(Cc4ccco4)c3=N)Oc3ccc4ccccc4c32)cc1 (stereo not given)	none
CN(C)c1nc(C=C(C#N)C#N)c(Cl)n1-c1ccc(F)cc1	none
COC(=O)c1cccc(NC(=O)/C(=C\c2ccco2)NC(=O)c2ccco2)c1	none (no result: VHR inh abs, SARS 3CLpro inh, RecA intein inh)
COc1ccccc1/C=N\NC(=O)c1ccc(COc2ccc(C)c(C)c2)o1	none (no result: VHR inh abs, SARS 3CLpro inh)
COc1ccc(NC(=S)N(CCc2c(C)[nH]c3ccc(C)cc23)Cc2ccco2)cc1	none
CCn1c2ccccc2c2cc(C3C(C#N)=C(N)Oc4n[nH]c(COC)c43)ccc21 (stereo not given)	RecA intein inh 77 | GFP chromophore 10
COc1ccc(-c2[nH]nc3c2C(c2ccc(OC(=O)N4CCOCC4)cc2)C(C#N)=C(N)O3)cc1 (stereo not given)	none (no result: RecA intein inh)
CCCC[C@@H]1C=C(C(=O)O)[C@H](c2ccc(Cl)cc2)N1S(=O)(=O)c1ccc(C)cc1	none (no result: VHR inh abs, SARS 3CLpro inh, RecA intein inh)
Cc1ccc(-n2c(COc3ccccc3)nnc2SCC(=O)Nc2ccc3c(c2)OCO3)cc1	none (no result: VHR inh abs, SARS 3CLpro inh, RecA intein inh)
COc1ccc(/C=C/C(=O)c2ccncc2)c2ccccc12	RecA intein inh 57 | GFP chromophore 23
c1ccc(CNc2nc(NCc3ccccc3)c3ccccc3n2)cc1	RecA intein inh 60.0 (no result: CCHF vOTU inh) | GFP chromophore 22.8
COCCCn1c(N)c(C(=O)Nc2ccccc2)c2nc3ccccc3nc21	none
Cc1nnc(Sc2nc3ccccc3o2)c2ccccc12	RecA intein inh 50 | GFP chromophore 28
Cc1cc2nc(C(C)(C)C)c(Cc3ccsc3)n2c(C)c1Br	none (no result: VHR inh abs, SARS 3CLpro inh, RecA intein inh)
O=C1CCCC(O)=C1C(C#Cc1ccccc1)C1=C(O)CCCC1=O	RecA intein inh 30 (no result: CCHF vOTU inh) | GFP chromophore 12
CC1(C(=O)NCc2ccc(C(F)(F)F)cc2)CCN1Cc1ccc(-c2ccccc2)o1 (stereo not given)	none (no result: VHR inh abs, SARS 3CLpro inh, RecA intein inh)
O=C(O)CN1C(=O)/C(=C\c2cccc(OCc3ccc(Cl)cc3)c2)SC1=S	none
O=S(=O)(CC1NCCc2ccccc21)NCc1ccc(F)cc1 (stereo not given)	none (no result: VHR inh abs, SARS 3CLpro inh, RecA intein inh)
CC(C)(C)C(=O)Nc1ccc(N=Nc2ccccc2)cc1	RecA intein inh 35.2 | GFP chromophore 8.74
Cc1onc(-c2c(Cl)cccc2Cl)c1C(=O)N1C(C)CCCC1C (stereo not given)	RecA intein inh 81 | GFP chromophore inactive
COc1ccc(-c2[nH]nc3c2C(c2ccccc2OC(=O)N2CCOCC2)C(C#N)=C(N)O3)cc1 (stereo not given)	RecA intein inh 70.7 | GFP chromophore 21.1
Nc1ccc2nc(-c3cccc(-c4nc5ccc(N)cc5[nH]4)n3)[nH]c2c1	none
CC(=O)c1cccc2c(O)c(C3=Nc4ccccc4C3=O)[nH]c12	RecA intein inh 41.5 | GFP chromophore 4.58
CC1(S(=O)(=O)O)CC(=O)c2ccccc2C1=O (stereo not given)	RecA intein inh 93 | GFP chromophore 4.3
O=c1[nH]c(Sc2ccc([N+](=O)[O-])cc2[N+](=O)[O-])nc2ccccc12	RecA intein inh 33.9 (no result: VHR inh abs, SARS 3CLpro inh) | GFP chromophore 31.1
Cc1ccc(SCC(=O)OCC(=O)N(C)C2CCS(=O)(=O)C2)cc1C (stereo not given)	none (no result: VHR inh abs, SARS 3CLpro inh, RecA intein inh)
CCN(CC)C(=O)c1ccc2c(c1)C1C(Cl)C(Sc3ccccc3[N+](=O)[O-])CC1C(C(=O)O)N2 (stereo not given)	RecA intein inh 35.9 (no result: CCHF vOTU inh) | GFP chromophore 23.2
CC(C)=CCC/C(C)=C/Cc1c(O)ccc(C(=O)/C=C/c2ccc(O)cc2)c1O	RecA intein inh 44.2 | GFP chromophore inactive
CCOC(=O)c1oc2nc(CC(C)C)c3c(c2c1N)CCC3	RecA intein inh 31.4 | GFP chromophore inactive
CCCCCc1cc(=O)oc2c(C(CCN3CCCC(C)C3)c3ccc4c(c3)OCO4)c(OC)cc(OC)c12 (stereo not given)	RecA intein inh 34.9 (no result: SARS 3CLpro inh) | GFP chromophore 19.6
c1ccc(Nc2nc(N3CCCC3)nc(N3CCCC3)n2)cc1	none
Clc1ccc(CNc2ncnc3[nH]ncc23)c(Cl)c1	none (no result: VHR inh abs, SARS 3CLpro inh, RecA intein inh)
Clc1ccccc1/C=C/c1ccnc2ccccc12	none
O=C(c1ccncc1)N(c1ccc2oc3c(c2c1)CCCC3)S(=O)(=O)c1ccc(F)cc1	RecA intein inh 51 | GFP chromophore 4.1
COC(=O)c1ccccc1NC(=O)C(C)n1nc(C)c2c(C)n(-c3ccccc3)nc2c1=O (stereo not given)	RecA intein inh 97.3 | GFP chromophore inactive
CCC(CC)C(=O)Nc1c(C(=O)N2CCN(c3ccccc3)CC2)oc2ccccc12	none
O=C(C(=O)N1CCC(CNS(=O)(=O)c2ccc(OC(F)(F)F)cc2)CC1)c1cc2ccccc2o1	none (no result: VHR inh abs, SARS 3CLpro inh, RecA intein inh)
Cc1ccc2nc(/C(C#N)=C\c3ccc([N+](=O)[O-])o3)[nH]c2c1	RecA intein inh 34.1 | GFP chromophore 8.37
COCCCNC(=O)C[C@H]1C[C@@]2(C(=O)OC)C(=C[C@H](C3CCCC3)O[C@@H]2C)N(CCC2=CCCCC2)C1=O	none (no result: VHR inh abs, SARS 3CLpro inh, RecA intein inh)
C[C@H](CO)N1C[C@H](C)[C@@H](CN(C)C(=O)Nc2ccc3c(c2)OCO3)Oc2c(NC(=O)Nc3ccc4c(c3)OCO4)cccc2C1=O	none (no result: VHR inh abs, SARS 3CLpro inh, RecA intein inh)
Cc1nc(Nc2ccc(O)cc2)c2c3c(sc2n1)CCCC3	RecA intein inh 30 (no result: CCHF vOTU inh) | GFP chromophore inactive
CCCc1[nH][nH]c(=O)c1C(c1cccc(Cl)c1)C(C#N)C#N (stereo not given)	RecA intein inh 51.5 | GFP chromophore 9.41
COc1cccc(NS(=O)(=O)c2ccc3c(c2)N(C(C)=O)CCO3)c1	none
O=c1[nH]c(Nc2ccc(F)cc2)cc2ccccc12	CCHF vOTU inh 105.2, RecA intein inh 64.8 | GFP chromophore 1.61
CCCCNc1cccc2c1S(=O)(=O)N[C@@H](CC(C)C)CO2	none (no result: VHR inh abs, SARS 3CLpro inh, RecA intein inh)
Clc1ccc(-c2nnc(Sc3nc4ccccc4o3)c3ccccc23)cc1	RecA intein inh 57 | GFP chromophore 0.62
CCN(CC)C(=O)CSc1nnc2nnc3cc(OC)ccc3n12	RecA intein inh 31 | GFP chromophore inactive
CCOC(=O)N[C@@H](CC(C)C)C(=O)N1CCC[C@H]1C(=O)NCc1ccccc1	none (no result: VHR inh abs, SARS 3CLpro inh, RecA intein inh)
COCc1[nH]nc2c1C(c1ccc(OC)c(OC)c1)C(C#N)=C(N)O2 (stereo not given)	RecA intein inh 56 | GFP chromophore 31
COC1=CC(=O)C(O)=C(CCCCCCC/C=C/CCCCCCCC2=C(O)C(=O)C=C(OC)C2=O)C1=O	RecA intein inh 76 (no result: CCHF vOTU inh, VHR inh abs, SARS 3CLpro inh) | GFP chromophore 2.1
C=CCN1C(=O)[C@@H](CC(=O)NCCC(C)C)[C@]2(C(=O)OCC)CCCCC/C=C/12	none (no result: VHR inh abs, SARS 3CLpro inh, RecA intein inh)
CC(NC(=O)CN1CCN(c2ncccn2)CC1)c1ccc(F)cc1 (stereo not given)	none
O=C(O)c1[nH]c2ccccc2c1C(c1ccccc1)c1c(C(=O)O)[nH]c2ccccc12	none
